According to PubChem BioAssay (NCI):
About 83,000 compounds went through this panel and 20% of them were active in at least one assay; those are over-represented in the sample as a whole.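 48-hour exposure, single concentration, 96-well plates; percent growth endpoint where 0 means no net growth. Active: below 10.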 Activity calls are given as the source filed them.

Experiments:
Assay in all cases: NCI-60 one-dose screen, 48 h (100 = growth as untreated, 0 = no growth, -100 = all killed)
Settings in all cases: 10 µM
HT29 colon = test system: HT29 colon
SNB-75 CNS = test system: SNB-75 CNS
SNB-19 CNS = test system: SNB-19 CNS
U251 CNS = test system: U251 CNS
PC-3 prostate = test system: PC-3 prostate
SK-MEL-5 melanoma = test system: SK-MEL-5 melanoma
UACC-62 melanoma = test system: UACC-62 melanoma
LOX IMVI melanoma = test system: LOX IMVI melanoma
SK-MEL-28 melanoma = test system: SK-MEL-28 melanoma
SK-MEL-2 melanoma = test system: SK-MEL-2 melanoma

Measured: growth

CCOC(=O)C(CSC(c1ccccc1)(c1ccccc1)c1ccccc1)NC(=O)C(CSC(c1ccccc1)(c1ccccc1)c1ccccc1)NC(c1ccccc1)(c1ccccc1)c1ccccc1 (stereo not given)
inactive: HT29 colon 113% | SNB-75 CNS 86.8% | SNB-19 CNS 107% | U251 CNS 97.3% | PC-3 prostate 102% | SK-MEL-5 melanoma 98.6% | UACC-62 melanoma 113% | LOX IMVI melanoma 99.6% | SK-MEL-28 melanoma 99.8% | SK-MEL-2 melanoma 115%

CC1(C)OC2=C(CC1Br)C(=O)C(=O)c1ccccc12 (stereo not given)
active: HT29 colon -11.7% | SNB-19 CNS -19% | U251 CNS -73.7% | PC-3 prostate -16.8% | SK-MEL-5 melanoma -99.7% | UACC-62 melanoma -78.9% | LOX IMVI melanoma -77.3% | SK-MEL-28 melanoma -94% | SK-MEL-2 melanoma -42.9%
inactive: SNB-75 CNS 11.1%

O=C(C[P+](c1ccccc1)(c1ccccc1)c1ccccc1)C[P+](c1ccccc1)(c1ccccc1)c1ccccc1
active: HT29 colon -77.3% | SNB-75 CNS -22.6% | U251 CNS -91.8% | PC-3 prostate -77.7% | SK-MEL-5 melanoma -88.9% | UACC-62 melanoma -79.6% | LOX IMVI melanoma -87.2% | SK-MEL-28 melanoma -42% | SK-MEL-2 melanoma -79.8%
inactive: SNB-19 CNS 20.3%

CC(=O)N1N=C(c2ccc(Cl)cc2)CC1c1sc(Cl)nc1Cl (stereo not given)
inactive: HT29 colon 64.2% | SNB-75 CNS 84.3% | SNB-19 CNS 66.9% | U251 CNS 71.2% | PC-3 prostate 72.8% | SK-MEL-5 melanoma 89.5% | UACC-62 melanoma 83.3% | LOX IMVI melanoma 88.4% | SK-MEL-28 melanoma 94.7% | SK-MEL-2 melanoma 84.9%

Clc1nc(Cl)c2c(ncn2C/C=C\Cn2cnc3c(Cl)nc(Cl)nc32)n1
active: HT29 colon -30.6% | SNB-75 CNS -28.9% | SNB-19 CNS -15.6% | U251 CNS -93.6% | PC-3 prostate -96.2% | SK-MEL-5 melanoma -91% | UACC-62 melanoma -79% | LOX IMVI melanoma -94.2% | SK-MEL-28 melanoma -50.3% | SK-MEL-2 melanoma 5.02%

Cc1ccc(C(=O)N2C/C(=C/c3ccccc3)C(=O)/C(=C/c3ccccc3)C2)cc1
inactive: SNB-75 CNS 67.9% | SNB-19 CNS 83% | U251 CNS 47% | PC-3 prostate 65.3% | SK-MEL-5 melanoma 58.9% | UACC-62 melanoma 76.9% | SK-MEL-28 melanoma 79.8% | SK-MEL-2 melanoma 80.2%
active: HT29 colon -17.9% | LOX IMVI melanoma -24.5%

CCCCCCNC(=O)Oc1ccc(/C(=C(/CC)Cc2ccccc2)c2ccc(OCCN3CCCCC3)cc2)cc1
inactive: HT29 colon 20.3% | SNB-75 CNS 80.2% | SNB-19 CNS 85.9% | U251 CNS 69.3% | PC-3 prostate 73.2% | SK-MEL-5 melanoma 84.5% | UACC-62 melanoma 99.5% | LOX IMVI melanoma 96.8% | SK-MEL-28 melanoma 96.4% | SK-MEL-2 melanoma 91.3%

COc1ccc2c(c1)sc1nc(-c3ccccc3)c(-c3cccnc3)n12
inactive: HT29 colon 91.5% | SNB-75 CNS 95.5% | SNB-19 CNS 103% | U251 CNS 96.2% | PC-3 prostate 88.9% | SK-MEL-5 melanoma 77.7% | UACC-62 melanoma 82.7% | LOX IMVI melanoma 91.4% | SK-MEL-28 melanoma 110% | SK-MEL-2 melanoma 120%

CCCCCCCCCCCCCC[n+]1ccc(C(N)=O)cc1
active: HT29 colon -28.2% | SNB-75 CNS -24.8% | SNB-19 CNS -58.5% | U251 CNS -100% | PC-3 prostate -23.3% | SK-MEL-5 melanoma -82.8% | UACC-62 melanoma 0.667% | LOX IMVI melanoma -48.9% | SK-MEL-2 melanoma -32.4%
inactive: SK-MEL-28 melanoma 43.3%

COC(=O)C1=NNC(=S)N(c2cc(C)[nH]n2)C(=O)C1
inactive: HT29 colon 113% | SNB-75 CNS 93.9% | SNB-19 CNS 98% | U251 CNS 101% | PC-3 prostate 99.1% | SK-MEL-5 melanoma 101% | UACC-62 melanoma 103% | LOX IMVI melanoma 95.9% | SK-MEL-28 melanoma 114% | SK-MEL-2 melanoma 100%

CC[C@H](C)C(=O)O[C@H]1CCC=C2C=C[C@H](C)C(CCC3C[C@@H](O)CC(=O)O3)[C@H]21 (stereo not given in full)
inactive: HT29 colon 92.3% | SNB-75 CNS 32.2% | SNB-19 CNS 56.2% | U251 CNS 16.8% | PC-3 prostate 31.1% | SK-MEL-5 melanoma 60% | UACC-62 melanoma 29.6% | LOX IMVI melanoma 11.6% | SK-MEL-28 melanoma 78.4% | SK-MEL-2 melanoma 19.5%

Cc1ccc2oc3nc(C)c(C(=O)NCc4ccccc4)cc3c(=O)c2c1
inactive: HT29 colon 95% | SNB-75 CNS 88% | SNB-19 CNS 83.2% | U251 CNS 79% | PC-3 prostate 93.5% | SK-MEL-5 melanoma 76.9% | UACC-62 melanoma 25.6% | LOX IMVI melanoma 68.8% | SK-MEL-28 melanoma 78.1%
active: SK-MEL-2 melanoma 8.63%

CN(C)c1ccc(-c2cc(-c3cccc(NS(C)(=O)=O)c3)nc(N)c2C#N)cc1
inactive: SNB-19 CNS 43.3% | U251 CNS 20.3% | PC-3 prostate 10.4% | UACC-62 melanoma 47.4% | LOX IMVI melanoma 23.7% | SK-MEL-28 melanoma 69% | SK-MEL-2 melanoma 57.2%
active: HT29 colon 8.8% | SNB-75 CNS -2.46% | SK-MEL-5 melanoma 4.17%

CC1(C)Cc2c(sc3ncn4nc(-c5ccc(O)cc5)nc4c23)CO1
inactive: HT29 colon 111% | SNB-75 CNS 35.5% | SNB-19 CNS 79.9% | U251 CNS 60.6% | PC-3 prostate 44.4% | SK-MEL-5 melanoma 56.7% | UACC-62 melanoma 82.5% | LOX IMVI melanoma 75% | SK-MEL-28 melanoma 73.5% | SK-MEL-2 melanoma 84.7%
